# Bioassay records (PubChem)
# ELG1 repair inh: ELG1-dependent DNA repair inhibition; HEK293T ELG1-luciferase reporter, luminescence, 16 h; DNA damage induced by 5-fluorouridine; Potency, µM (highest dose often 46.1 µM), inactives show at the top dose activity change, negative = inhibition, usual class: inhibitors; actives 2.3% (n = 330,000); AID 504467; further: on the % scale 0 is the no-effect control and ±100 the full control effect; nearly all actives have a fitted effect of over 55% in size
#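 HEK293T cells expressing luciferase-tagged ELG1 (2,000/well) received 5-Fluorouridine plus compound or DMSO for 16 hr at 37 °C. Luciferase was read by ONE-Glo luminescence after 30 min at room temperature.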
# FLuc counter: inhibits or activates purified firefly luciferase, miR-21 counter-screen; P08659; purified FLuc, Km substrates, luminescence inhibition; Potency, µM (series often up to 57.5 µM), for inactives: at the top dose activity change, negative = inhibition, usual class: inhibitors; actives 6.9% (n = 360,000);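 further: plate controls were vehicle for no effect and reference inhibitor for full effect; nearly all actives have a fitted effect of over 55% in size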
# Target sequence (P08659 whole entry, looked up): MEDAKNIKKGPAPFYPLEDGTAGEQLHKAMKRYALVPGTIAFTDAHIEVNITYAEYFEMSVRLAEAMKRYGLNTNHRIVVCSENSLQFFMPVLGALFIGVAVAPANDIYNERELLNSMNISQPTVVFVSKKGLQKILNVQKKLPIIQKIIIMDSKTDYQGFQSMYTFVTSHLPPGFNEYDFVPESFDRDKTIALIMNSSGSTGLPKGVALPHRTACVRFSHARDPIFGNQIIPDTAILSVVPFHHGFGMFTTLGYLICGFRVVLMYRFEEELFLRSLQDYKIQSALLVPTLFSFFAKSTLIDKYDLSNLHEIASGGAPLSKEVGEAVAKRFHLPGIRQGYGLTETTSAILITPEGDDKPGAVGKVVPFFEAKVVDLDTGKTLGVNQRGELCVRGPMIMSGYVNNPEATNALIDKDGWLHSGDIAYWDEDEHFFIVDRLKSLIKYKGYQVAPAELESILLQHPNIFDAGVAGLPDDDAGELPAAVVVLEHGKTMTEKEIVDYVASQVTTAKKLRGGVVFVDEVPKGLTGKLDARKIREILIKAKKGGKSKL
#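 Purified P. pyralis luciferase (10nM final) with 10uM D-luciferin and 10uM ATP (Km levels) in 50mM Tris acetate pH 7.5, 10mM Mg acetate, 0.01% Tween-20, 0.05% BSA; qHTS 6-point titration, ~60 µM downward; luminescence read.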
# Rab9 promoter act: activates the Rab9 promoter; Huh7 Rab9 promoter-luciferase reporter, luminescence, 24 h; Potency, µM (titrated, usually from 9.22 µM), inactives show top-dose activation, negative = inhibition, hits mostly activators; actives 2.8% (n = 320,000); further: % of control where 0% means no effect; nearly all actives have a fitted effect of over 60% in size
#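 Promoter activation is measured as luciferase luminescence in Huh7 cells stably transfected with a Rab9 promoter–luciferase construct, following 24 h compound exposure at 37 °C and 10 min reagent incubation at ambient temperature.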
# NPC1 prom act: activators of NPC1 promoter | Huh7 NPC1 promoter luciferase reporter, 24 h | Potency, µM (titrated, usually from 9.22 µM), inactives show at the top dose activation, actives largely listed as activators | actives 2.4% (n = 320,000) | AID 485313; further: % of control where 0% means no effect; nearly all actives have a fitted effect of over 60% in size
#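 Luciferase expression driven by the NPC1 promoter was measured in stably transfected Huh7 cells after a 24 h compound incubation, using a luciferase reagent and a luminescence read.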
# ELG1 genotoxic: induces genotoxicity in HEK293T cells with luciferase-tagged ELG1; HEK293T ELG1-luciferase reporter, luminescence, 16 h; Potency, µM (top dose mostly 46 µM), without a hit: at the top dose activity change, positive = activation, usual class: activators; actives 1.3% (n = 330,000); AID 504466; further: % of control where 0% means no effect; nearly all actives have a fitted effect of over 60% in size
#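 Genotoxic stress is detected as increased luminescence from luciferase-tagged ELG1 in HEK293T cells, measured with ONE-Glo after a 16 hr treatment at 37 °C.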
# SMN2 splice up: increases expression of the SMN2 splice variant. actives 2.8% (n = 210,000). AID 1458. HEK293 SMN2-luciferase splicing reporter, luminescence, 30-36 h. Potency, µM (series often up to 46.1 µM), without a hit: at the top dose activity change, positive = activation, usual class: activators; further: % of control where 0% means no effect; nearly all actives have a fitted effect of over 55% in size
#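 qHTS luciferase splicing reporter: luminescence rises when SMN2 exon 7 is included in transfected HEK293 cells. Compound exposure lasted 30-36 h at 37C, with 4.5 mM final sodium butyrate as control, followed by a ONE-Glo read.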
# * = called active by the depositor; ? = inconclusive; / = no result shown; [ ] = dose if it differs, or a comment. Hits are enriched below; roughly 9.2% of the tested compounds scored in any of these assays. The call rests on the fitted dose curve; in most records, active means well fitted curve in the direction sought with a large enough effect; inconclusive means small, poorly fitted or top-dose-only effect, or another doubt; inactive means no such curve, though single readings can be large; an effect the other way counts as inactive or inconclusive. Potency means the concentration at half of the fitted maximal effect.
SMILES,ELG1 repair inh,FLuc counter,Rab9 promoter act,NPC1 prom act,ELG1 genotoxic,SMN2 splice up
Cc1cc(-c2csc(N)n2)c(C)n1C,7%,-5%,3%,0%,0%,-33%
Cc1nc2ccccc2nc(C)c1=NOCc1ccc(C#N)cc1,7%,0%,-1%,0%,-5%,-2%
Cc1ccccc1OCc1ccc(-c2nc(C#N)c(N3CCC(C(N)=O)CC3)o2)o1,/,-20%,/,/,/,/
COc1ccc(-c2csc(NC(=O)c3ccccc3NS(=O)(=O)c3ccc(C)cc3)n2)cc1,13µM*,?,-18%,-3%,-16%,-102%
Cc1occc1-c1nc(-c2ccccn2)no1,?,4.8µM*,1.6µM*,?,?,11µM*
COc1cccc(C(=O)Nc2cccc(NC(=O)c3ccc(Cl)cc3Cl)c2)c1,/,7.6µM*,/,/,/,-9%
Cc1ccc2oc(C(=O)Nc3cc(C)on3)c(C)c2c1,?,0.76µM*,2.5µM*,3.2µM*,?,/
C=CC[C@@H](Cc1ccc(F)cc1)C(=O)OC[C@H]1CCCN1C(=O)[C@@H](CC=C)CC(=O)N[C@H](CO)Cc1ccccc1,?,/,/,/,-9%,/
CC1=C(C(=O)NCc2ccc(Cl)cc2)C2(CCCCC2)OC1=O,/,-9%,/,/,/,/
CCOc1ccc(S(=O)(=O)NCCC(=O)Nc2cccc(C(=O)OC)c2)cc1,?,-9%,3.2µM*,10%,14%,/
CC1CC(C)CN(S(=O)(=O)c2cccc3cccnc23)C1 (stereo not given),-3%,-12%,1%,-1%,-6%,-28%
c1cnc(SCCOc2ccc3c(c2)CCC3)nc1,?,1.7µM*,1.6µM*,2.8µM*,4.6µM*,13µM*
CCOC(=O)c1ccc(-c2nnc(-c3ccc(Cl)cc3Cl)o2)cc1,?,3%,0.5µM*,0.63µM*,16%,3.5µM*
Cc1cccc(N2CCN(c3nc4ccc(C(=O)c5ccccc5)cc4n4cnnc34)CC2C)c1 (stereo not given),/,-3%,/,/,/,/
Cn1c(Cl)c(/C=N/OC(=O)c2ccc(Cl)cc2)c2ccccc21,10%,3.4µM*,-2%,10%,-1%,-9%
Cc1ccccc1CSc1nc2cccnc2n1Cc1ccc(C(=O)NC2CC2)cc1,/,6µM*,/,/,/,/
COc1ccc(C(=O)Cn2c(=O)n3nc(CCn4nc(C)cc4C)nc3c3cc(OC)c(OC)cc32)cc1,/,1%,/,/,/,/
CCCS(=O)(=O)NCCc1sc2nc(-c3ccc(Cl)cc3)nn2c1C,/,-18%,/,/,/,/
COc1ccc(-c2cc3cc(OC)c(OC)cc3c(C)n2)cc1,7%,17µM*,?,?,3%,/
COc1ccc(NC(=O)CN(C)C(=O)c2cn(-c3ccccc3)nc2-c2ccc(F)cc2)cc1,?,21µM*,1%,-1%,-4%,/
CCc1ccc(OCC(=O)Nc2ccc3c(c2)OCCO3)cc1,?,19µM*,0%,3%,15%,/
Cc1ccc2nc(N3CCC(C(=O)N4CCN(c5cccc(C)c5C)CC4)CC3)[nH]c2c1,/,-19%,/,/,/,/
Cc1ccc(C(=O)OCC(=O)c2c[nH]c3ccccc23)cc1S(=O)(=O)N1CCCCC1,26µM*,?,-10%,-4%,-7%,-14%
O=C(Nc1ccc(Cl)c(S(=O)(=O)N2CCOCC2)c1)c1ccc2c(c1)OCO2,6.5µM*,/,/,/,-12%,/
Cc1ccccc1OCc1nc2ccccc2c(=O)n1/N=C/c1cn[nH]c1-c1ccc(Br)cc1,6.5µM*,3%,-1%,0%,-12%,-14%
SMILES,ELG1 repair inh,FLuc counter,Rab9 promoter act,NPC1 prom act,ELG1 genotoxic,SMN2 splice up
COc1ccc(OC)c(C2=NNC(=NCc3ccc4c(c3)OCO4)SC2)c1,2%,-6%,14%,-4%,1%,-32%
CN(NS(=O)(=O)c1ccc(Br)cc1)c1nc(C(F)(F)F)nc2ccccc12,21µM*,?,2%,-1%,-16%,-69%
Cc1ccc(CNC(=O)c2c(-c3ccccc3Cl)noc2C)o1,/,4%,/,/,/,/
Cc1cnc(C(=O)Nc2nnc(C3CC3)s2)cn1,?,-16%,26%,20%,?,21%
Cc1cc(=O)oc2c(C)c(OCC(=O)N3CCN(c4ccc(F)cc4)CC3)ccc12,?,5%,-3%,-1%,-4%,/
CC(C)(C)OC(=O)C(Cc1ccc(OC(C)(C)C)cc1)NC(=O)CNC(=O)OCc1ccccc1 (stereo not given),8.2µM*,4%,-4%,0%,-6%,-40%
Cc1ccc2c(C)c(C(=O)Nc3cccnc3)oc2c1,?,6.7µM*,?,24%,?,-18%
CC(=O)N1N=C(c2ccc(C)o2)CC1c1ccc(Br)cc1 (stereo not given),?,?,?,2.5µM*,?,?
CCN1C/C(=C/c2cccc([N+](=O)[O-])c2)C(=O)/C(=C/c2cccc([N+](=O)[O-])c2)C1,2.6µM*,-3%,-50%,-36%,-16%,-101%
Nc1nc(NC(=O)c2ccccc2)nn1-c1ccccc1,?,?,28%,23%,?,?
CCc1ccc(S(=O)(=O)N2CCCC(N3CCN(c4ccc(OC)cc4)CC3)C2)cc1 (stereo not given),-12%,4%,-4%,0%,-9%,/
COc1ccc(/C=C/C(=O)CC(=O)/C=C/c2cccc(O)c2OC)cc1O,/,/,/,/,/,21%
COc1ccc(C2C(C(N)=O)=C(C)Nc3nc(-c4cccc(Cl)c4)nn32)cc1OC (stereo not given),2%,-1%,0%,7%,?,18µM*
CC1=NN(C(N)=S)C(=O)C1N=Nc1c(Cl)cc([N+](=O)[O-])cc1Cl (stereo not given),?,13µM*,?,?,9%,/
Cc1ccc2cc(NC(=O)c3ccccc3C)ccc2n1,?,5.4µM*,3.5µM*,2.8µM*,?,/
O=C(CCn1c(=O)c2cccn2c2ccc(F)cc21)NCCc1ccc(Cl)cc1,/,0%,/,/,/,/
O=[N+]([O-])c1ccc(/C=N/Nc2nc(NCc3ccccc3)nc(N3CCOCC3)n2)cc1,7.3µM*,0%,-3%,0%,0%,1%
COc1ccc(OC)c(NC(=O)COCc2cc(-c3ccco3)on2)c1,/,-7%,/,/,/,/
COc1ccccc1/C=C/C(=O)c1c2c(c(C)[nH]c1=O)CCCC2,18µM*,-7%,-30%,0%,-5%,-54%
COc1ccccc1N(C)S(=O)(=O)c1ccc(C(=O)N(C)Cc2ccc(OC(F)F)cc2)cc1,16µM*,-1%,-10%,-6%,-9%,/
Oc1ccccc1/C=N/N1CCCCC1,?,24µM*,14%,0%,?,2%
CCCCc1nc2cc(C(=O)N3CCC(OCCOC)CC3)ccc2o1,29%,?,15%,18%,?,/
CC(C)(C)c1ccccc1NC(=O)c1cc(-c2ccncc2)nc2ccccc12,16µM*,/,/,/,-12%,/
